The whole screen tested about 62,000 compounds, of which about 35 (0.06%) were called active. The sample as a whole holds a higher share of actives than the screen did. Unmarked numbers belong to inactive results. No stated cut-off is given here; in the data, active means inhibition above about 32% (passing the limit was not always enough); inconclusive means no clear call, values can overlap the other calls.

Chain of Cathepsin S (Homo sapiens) (P25774 115-331 limits assumed): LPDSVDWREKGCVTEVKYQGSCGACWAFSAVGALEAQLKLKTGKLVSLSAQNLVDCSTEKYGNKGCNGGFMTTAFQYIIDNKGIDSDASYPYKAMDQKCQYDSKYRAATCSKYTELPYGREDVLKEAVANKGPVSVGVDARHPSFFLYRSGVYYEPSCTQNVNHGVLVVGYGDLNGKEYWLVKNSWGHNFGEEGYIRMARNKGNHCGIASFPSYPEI

The experiment addresses Cathepsin S (Homo sapiens) (UniProt P25774). The experiment can be described thus: blockers of CTSS protease activity – biochemical, compound mixtures (AID 501).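 Further: 0% = enzyme without compound and 100% = blank without enzyme.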 The settings on record: recombinant cathepsin S, AMC dipeptide fluorescence, pooled mixtures; active compounds read high;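 tested at 5 µM per compound within 10-compound mixtures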.
Broadly, the inhibition is the drop in the measured response relative to a control, in per cent. As for `COC(=O)c1[nH]c2cccc(C)c2c1NC(=O)CN1CCCc2ccccc21`, the inhibition is 51.2% (active).

In the case of `COc1cc(Cl)cc(C2NC(=O)NC(C)=C2C(=O)NCc2ccccc2)c1O` (stereo not drawn), the inhibition is 7.15%.

As for `NC(=O)c1ccsc1NC(=O)c1ccco1`, the inhibition was 7.91%.

`COc1ccc(-n2ncc3c(N4CCc5ccccc54)ncnc32)cc1`: the inhibition was -6.55%.

For the compound `O=C(O)C1CCCN(S(=O)(=O)c2cccc3cccnc23)C1` (stereo not drawn), the inhibition was -4.15%.

Take `Cc1ccccc1N1CC(c2nc3ccccc3[nH]2)CC1=O` (stereo not drawn): the inhibition was -1.51%.

As for `COc1ccc(C(=O)Cn2nnc(-c3ccc(N4CCOCC4)cc3)n2)cc1OC`, the inhibition was 8.22%.

In the case of `CC(C)C[C@H](NC(=O)[C@@H]1O[C@H]1C(=O)O)C(=O)NCCCCN=C(N)N`, the inhibition is 117% (active).

In the case of `Cc1cc(=O)[nH]c(SCC(=O)N2c3ccccc3CC2C)n1` (stereo not drawn), the inhibition is 33.4%.

Take `CN1CCN(CC(O)COCc2ccc3c(c2)OCO3)CC1` (stereo not drawn): the inhibition was 5.75%.

In the case of `O=C(CN(c1ccc2c(c1)OCCO2)S(=O)(=O)c1ccccc1)Nc1ccc2c(c1)OCO2`, the inhibition was 8.94%.

As to `CCOc1ccc(NC(=O)CSc2nc3c(c(=O)n2-c2ccccc2OC)SCC3)cc1`, the inhibition was -11.1%.

Take `CC(NC(=O)c1ccco1)C(=O)Nc1nc(-c2ccccn2)cs1` (stereo not drawn): the inhibition is 12%.

As for `CCC(C)n1[nH]c(=O)c2c(C)cc(C)nc21` (stereo not drawn), the inhibition was 12.4%.

Regarding `C=CCN1C(=O)C(O)(CC(=O)c2ccc(Cl)cc2)c2ccccc21` (stereo not drawn), the inhibition is -18%.

Turning to `Cc1ccsc1C(C(=O)NC1CCCCC1)N(C(=O)Cc1cccs1)C1CC1` (stereo not drawn), the inhibition is 6.71%.

On to `O=S(=O)(NCCNS(=O)(=O)c1ccccc1)c1ccccc1`, for which the inhibition was -7.43%.

For the compound `O=C(CN1CCN(c2ncc(C(F)(F)F)cc2Cl)CC1)Nc1ccc2c(c1)OCO2`, the inhibition is 13.5%.

As to `Cc1nc(NC(=O)CCC(=O)O)sc1C(=O)N(C)C`, the inhibition was -4.56%.

On to `Cn1cnc2c1c(=O)n(Cc1c(Cl)cccc1Cl)c(=O)n2C`, for which the inhibition is -2.21%.

For `O=C(CC(NS(=O)(=O)c1ccc(Cl)cc1)c1ccco1)NC1CCCC1` (stereo not drawn), the inhibition is -2.72%.

In the case of `CC1CCCC(C)N1CCCNC(=O)c1cc2c(=O)n(C)c3ccccc3c2n1C` (stereo not drawn), the inhibition is 7.08%.

Turning to `Cc1ccc(C(=O)NCC2CCCO2)o1` (stereo not drawn), the inhibition is 0.56%.

On to `COc1ccc(Br)cc1S(=O)(=O)N1CCN=C1C`, for which the inhibition is -2.2%.

`CCOC(=O)c1c(C)c(C(=O)NCCc2ccc(S(N)(=O)=O)cc2)c(C)n1CC`: the inhibition was -0.765%.

In the case of `Cc1ccc(-n2c(SCC(=O)Nc3ccc4c(c3)OCO4)nnc2-c2ccoc2C)cc1`, the inhibition is 7.19%.

On to `Cn1c(C(=O)NCCCN2CCN(c3cccc(Cl)c3)CC2)cc2c(=O)n(C)c3ccccc3c21`, for which the inhibition is 33% (active).

Consider `COC(=O)c1[nH]c2ccccc2c1NC(=O)CN1CCCc2ccccc21`, for which the inhibition was 15.9%.

For `COc1ccccc1NC(=O)CSc1nnc(Cn2nnc(-c3ccccc3)n2)n1-c1ccccc1`, the inhibition was -0.79%.

For the compound `Cc1ccc(NC(=O)CS(=O)CC(=O)N(c2ccccc2)C(C)C(=O)NC2CCCC2)cc1` (stereo not drawn), the inhibition was -27.8%.

As to `Cc1nnc(SCCCn2c(N3CCCCC3)nc3c2c(=O)[nH]c(=O)n3C)s1`, the inhibition is 37.6% (active).

For the compound `O=C(C1CCN(CC2CCCCC2)CC1)N1CCCC1`, the inhibition was -3%.

Take `O=C(O)CSCNC(=O)CC12CC3CC(CC(C3)C1)C2`: the inhibition was 1.12%.

Consider `CC(C)(CSc1nncn1/N=C/c1ccco1)NS(=O)(=O)c1ccc(Cl)cc1`, for which the inhibition is 6.83%.

Take `COc1ccc(N(C(=O)c2cccnc2)S(=O)(=O)c2ccc3c(c2)n(C)c(=O)n3C)cc1`: the inhibition was -5.68%.

Turning to `O=C(O)C1C2C=CC(C2)C1C(=O)N1CCN(CCO)CC1` (stereo not drawn), the inhibition was 3.18%.

For `CCOC(=O)c1c(C)[nH]c(C)c1C(=O)CSc1nc(N)cc(N)n1`, the inhibition is 5.32%.

As for `CCCCc1cc(=O)oc2cc(C)cc(OCc3nn[nH]n3)c12`, the inhibition was 1.43%.

Take `CCOC(=O)C1=C(CNC2CCCCC2)NC(=O)NC1c1cc(C)ccc1C` (stereo not drawn): the inhibition was -0.495%.

For `CC1=C(C(=O)OCc2ccccc2)C(c2ccco2)n2ncnc2N1` (stereo not drawn), the inhibition is 6.81%.

For the compound `CC(=O)Nc1cccc(NC(=O)c2c(-c3ccccc3)noc2C)c1`, the inhibition is -5.8%.

On to `Nc1nnc(C2CCCC2)s1`, for which the inhibition is 14.3%.

On to `O=C(O)c1ccc(-n2cccc2)cc1O`, for which the inhibition was 5.17%.

Take `O=C(NCc1ccco1)c1ccc(CS(=O)(=O)Cc2ccc(F)cc2)o1`: the inhibition is -5.21%.

Consider `CCc1cc2c(=O)c(-c3ccon3)c(N)oc2cc1OC`, for which the inhibition is -1.48%.

For the compound `Cc1ccc(-c2nnc(SC(C)C#N)n2N)cc1` (stereo not drawn), the inhibition is -1.33%.

In the case of `CSc1sc(C)cc1C1C(C#N)=C(N)N(c2cccnc2)C2=C1C(=O)CCC2` (stereo not drawn), the inhibition was 1.56%.

Turning to `Cc1ccc(C(=O)Nc2ccc3c(c2)OCO3)cc1S(=O)(=O)N1CCCCC1`, the inhibition is 85.5% (active).

Consider `COC(=O)CN(c1nc(C)c(Cl)c(OC)n1)S(=O)(=O)c1ccc(C)cc1`, for which the inhibition was 3.91%.

`CCc1ccccc1NC(=O)c1cccs1`: the inhibition was 8.09%.

As for `CC1(C)Cc2ccccc2-c2nnc(-c3cccc(O)c3)n21`, the inhibition was -3.6%.

For the compound `CC(C)N1C(=O)C2C(C(=O)NC3CCCCC3)C3C=CC2(O3)C1C(=O)NC1CCCC1` (stereo not drawn), the inhibition was -8.37%.

In the case of `Cn1c(=O)[nH]c(=O)c2c1nc(CN(Cc1ccccc1)Cc1ccccc1)n2CCN1CCOCC1`, the inhibition is 2.01%.

With `CCOc1ccc(OCC)c(NC(=O)CN(C)S(=O)(=O)c2cccc3nsnc23)c1`, the inhibition is -22.2%.

As for `CCN(CC)C(=O)CSc1nnc(-c2ccc(S(=O)(=O)NCc3ccccc3Cl)cc2)o1`, the inhibition is 6.42%.

As for `O=C(Nc1cccnc1)c1noc2c1CCCCC2`, the inhibition is 10.9%.

As for `CCNS(=O)(=O)c1ccc(NC(=O)Nc2cccc(C(F)(F)F)c2)cc1`, the inhibition was -6.53%.

Take `CCc1ccccc1NC(=O)CSc1nnc([C@@H](NC(=O)OC(C)(C)C)C(C)C)o1`: the inhibition was 9.29%.

(Values after PubChem BioAssay AID501 (PCMD, 2006).)
